The supplement of paper PMC11732987, “Enantioselective OTUD7B fragment discovery through chemoproteomics screening and high-throughput optimisation” (Communications Chemistry, 2025)

What was measured:
Assay in all cases: log2 ratio of Biotin-Ahx-Ub-VS probe labelling (fragment/DMSO); higher = less target engagement (more negative = stronger competition), active = hit call of the paper (q ≤ 0.05, log2 ratio ≤ -1)
Details in all cases: compound concentration: 200 uM; treatment time: 3 h
OTUD6B = target: T1, OTUD6B (UniProt Q8N6M0)
T1 sequence (whole entry): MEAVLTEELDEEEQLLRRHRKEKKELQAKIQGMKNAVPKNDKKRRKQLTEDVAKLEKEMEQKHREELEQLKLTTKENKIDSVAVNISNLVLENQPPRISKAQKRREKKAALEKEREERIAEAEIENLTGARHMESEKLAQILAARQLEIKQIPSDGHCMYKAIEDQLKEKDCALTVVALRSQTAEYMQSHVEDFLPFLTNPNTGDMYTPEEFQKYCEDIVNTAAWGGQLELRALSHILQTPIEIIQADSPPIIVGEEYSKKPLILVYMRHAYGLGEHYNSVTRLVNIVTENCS
In short: (§1)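 HEK293T lysate (495 µg per sample, in Tris/CHAPS/IGEPAL buffer with protease inhibitors) was treated in triplicate with fragment at 200 µM or with DMSO for 3 h. It was then treated with Biotin-Ahx-Ub-VS (0.5 µM final) for 1 h. Labelled DUBs were NeutrAvidin-enriched, digested with LysC and trypsin, and run by diaPASEF LC-MS/MS. Spectronaut label-free quantities were global-median-normalised. Values are average log2 ratios fragment/DMSO by unpaired t-test, using proteins with ≥2 unique peptides.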

OTUD7B = target: T2, OTUD7B (UniProt Q6GQQ9)
T2 sequence (whole entry): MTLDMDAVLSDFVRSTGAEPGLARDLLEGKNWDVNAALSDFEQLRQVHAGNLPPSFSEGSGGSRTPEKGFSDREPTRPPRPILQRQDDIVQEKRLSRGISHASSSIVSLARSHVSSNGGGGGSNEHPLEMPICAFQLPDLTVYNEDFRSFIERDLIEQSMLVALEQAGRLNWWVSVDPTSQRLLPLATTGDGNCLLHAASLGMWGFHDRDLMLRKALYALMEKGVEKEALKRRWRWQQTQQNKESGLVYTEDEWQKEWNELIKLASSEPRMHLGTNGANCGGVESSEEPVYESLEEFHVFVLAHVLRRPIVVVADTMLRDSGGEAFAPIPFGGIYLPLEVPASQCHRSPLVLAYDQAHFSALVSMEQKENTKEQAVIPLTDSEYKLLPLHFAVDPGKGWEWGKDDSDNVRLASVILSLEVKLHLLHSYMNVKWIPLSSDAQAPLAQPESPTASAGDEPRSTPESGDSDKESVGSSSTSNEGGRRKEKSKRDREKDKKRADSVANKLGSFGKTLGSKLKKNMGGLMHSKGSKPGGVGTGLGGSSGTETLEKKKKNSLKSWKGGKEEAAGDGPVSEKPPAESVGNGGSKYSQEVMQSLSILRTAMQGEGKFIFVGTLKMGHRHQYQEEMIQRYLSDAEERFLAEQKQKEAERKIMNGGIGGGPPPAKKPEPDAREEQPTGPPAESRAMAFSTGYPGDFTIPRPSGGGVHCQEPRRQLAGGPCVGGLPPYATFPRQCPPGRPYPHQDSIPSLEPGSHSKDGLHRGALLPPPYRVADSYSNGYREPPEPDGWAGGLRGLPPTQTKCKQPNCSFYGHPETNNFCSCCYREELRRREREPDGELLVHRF
In short: as §1

PRPF8 = PRPF8 (UniProt Q6P2Q9)
In short: as §1

PSMD7 = target: T3, PSMD7 (UniProt P51665)
T3 sequence (whole entry): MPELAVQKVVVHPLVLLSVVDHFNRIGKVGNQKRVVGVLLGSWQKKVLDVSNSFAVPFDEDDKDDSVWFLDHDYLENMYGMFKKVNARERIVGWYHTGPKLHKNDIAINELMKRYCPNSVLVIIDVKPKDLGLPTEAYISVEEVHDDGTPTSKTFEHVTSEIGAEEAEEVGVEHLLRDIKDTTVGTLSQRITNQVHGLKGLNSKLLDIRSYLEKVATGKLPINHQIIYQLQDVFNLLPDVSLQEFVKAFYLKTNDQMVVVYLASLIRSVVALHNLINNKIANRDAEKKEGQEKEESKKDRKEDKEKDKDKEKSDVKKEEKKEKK
In short: as §1

UCHL1 = UCHL1 (UniProt P09936)
In short: as §1

UCHL3 = target: T4, UCHL3 (UniProt P15374)
T4 sequence (whole entry): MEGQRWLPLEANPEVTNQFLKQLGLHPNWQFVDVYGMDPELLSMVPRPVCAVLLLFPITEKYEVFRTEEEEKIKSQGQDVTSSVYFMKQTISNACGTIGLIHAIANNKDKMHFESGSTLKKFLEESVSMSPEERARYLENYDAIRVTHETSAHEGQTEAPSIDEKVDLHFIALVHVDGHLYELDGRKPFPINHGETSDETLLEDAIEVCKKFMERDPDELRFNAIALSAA
In short: as §1

UCHL5 = target: T5, UCHL5 (UniProt Q9Y5K5)
T5 sequence (whole entry): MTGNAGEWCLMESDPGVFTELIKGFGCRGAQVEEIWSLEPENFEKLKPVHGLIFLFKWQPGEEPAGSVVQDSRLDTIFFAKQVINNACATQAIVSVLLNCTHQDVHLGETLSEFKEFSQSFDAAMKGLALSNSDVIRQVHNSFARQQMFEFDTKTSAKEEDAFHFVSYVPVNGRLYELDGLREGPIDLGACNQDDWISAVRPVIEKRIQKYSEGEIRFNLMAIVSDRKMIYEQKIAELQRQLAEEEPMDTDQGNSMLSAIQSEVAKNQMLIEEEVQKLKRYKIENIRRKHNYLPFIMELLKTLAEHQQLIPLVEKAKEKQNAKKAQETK
In short: as §1

USP10 = USP10 (UniProt Q14694)
In short: as §1

USP15 = target: T6, USP15 (UniProt Q9Y4E8)
T6 sequence (whole entry): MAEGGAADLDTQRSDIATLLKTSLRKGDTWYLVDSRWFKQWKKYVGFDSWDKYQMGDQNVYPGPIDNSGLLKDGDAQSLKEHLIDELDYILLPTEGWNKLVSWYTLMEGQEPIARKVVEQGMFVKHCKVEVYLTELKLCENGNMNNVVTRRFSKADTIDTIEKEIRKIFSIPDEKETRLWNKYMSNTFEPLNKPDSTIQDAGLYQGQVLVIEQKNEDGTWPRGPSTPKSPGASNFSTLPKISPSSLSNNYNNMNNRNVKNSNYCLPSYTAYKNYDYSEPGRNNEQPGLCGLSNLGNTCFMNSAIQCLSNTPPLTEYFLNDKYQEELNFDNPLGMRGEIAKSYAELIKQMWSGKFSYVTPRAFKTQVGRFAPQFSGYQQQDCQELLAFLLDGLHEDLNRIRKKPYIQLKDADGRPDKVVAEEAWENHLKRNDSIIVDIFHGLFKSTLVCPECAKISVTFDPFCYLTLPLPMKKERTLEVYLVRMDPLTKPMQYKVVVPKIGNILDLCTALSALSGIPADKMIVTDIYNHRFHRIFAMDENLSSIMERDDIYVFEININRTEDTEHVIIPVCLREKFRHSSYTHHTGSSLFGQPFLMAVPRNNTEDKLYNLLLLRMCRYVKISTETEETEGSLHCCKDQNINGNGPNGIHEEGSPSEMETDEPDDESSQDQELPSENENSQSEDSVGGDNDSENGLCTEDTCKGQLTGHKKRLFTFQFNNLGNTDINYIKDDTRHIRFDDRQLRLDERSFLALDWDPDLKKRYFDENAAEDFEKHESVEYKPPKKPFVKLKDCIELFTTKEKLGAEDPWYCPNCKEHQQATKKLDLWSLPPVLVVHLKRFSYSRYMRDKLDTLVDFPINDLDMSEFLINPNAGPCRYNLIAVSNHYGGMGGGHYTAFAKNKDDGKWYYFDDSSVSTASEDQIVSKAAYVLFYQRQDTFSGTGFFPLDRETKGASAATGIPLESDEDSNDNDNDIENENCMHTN
In short: as §1

USP16 = USP16 (UniProt Q9Y5T5)
In short: as §1

Measured: log2 ratio of Biotin-Ahx-Ub-VS probe labelling

Chain of USP10 (Q14694 whole entry): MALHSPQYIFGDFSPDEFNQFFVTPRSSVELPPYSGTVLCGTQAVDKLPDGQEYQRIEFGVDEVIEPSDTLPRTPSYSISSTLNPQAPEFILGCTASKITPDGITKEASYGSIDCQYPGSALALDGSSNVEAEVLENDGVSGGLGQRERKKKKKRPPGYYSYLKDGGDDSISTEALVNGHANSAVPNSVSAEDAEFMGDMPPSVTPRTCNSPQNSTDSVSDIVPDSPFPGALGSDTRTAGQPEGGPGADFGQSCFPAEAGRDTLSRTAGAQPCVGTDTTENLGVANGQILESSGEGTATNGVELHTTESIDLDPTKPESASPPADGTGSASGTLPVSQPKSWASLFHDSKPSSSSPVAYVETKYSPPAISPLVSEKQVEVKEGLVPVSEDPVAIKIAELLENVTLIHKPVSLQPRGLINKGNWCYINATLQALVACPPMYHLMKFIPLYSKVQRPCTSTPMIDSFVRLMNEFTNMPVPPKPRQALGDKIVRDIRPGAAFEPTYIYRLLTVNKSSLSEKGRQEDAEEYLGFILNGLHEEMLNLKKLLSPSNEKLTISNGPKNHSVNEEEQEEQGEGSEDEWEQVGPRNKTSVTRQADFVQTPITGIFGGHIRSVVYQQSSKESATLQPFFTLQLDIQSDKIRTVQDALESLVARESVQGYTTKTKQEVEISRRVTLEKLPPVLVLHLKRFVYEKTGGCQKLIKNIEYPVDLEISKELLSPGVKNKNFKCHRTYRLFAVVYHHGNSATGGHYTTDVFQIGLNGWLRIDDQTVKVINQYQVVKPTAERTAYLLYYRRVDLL
Chain of UCHL1 (P09936 whole entry, looked up): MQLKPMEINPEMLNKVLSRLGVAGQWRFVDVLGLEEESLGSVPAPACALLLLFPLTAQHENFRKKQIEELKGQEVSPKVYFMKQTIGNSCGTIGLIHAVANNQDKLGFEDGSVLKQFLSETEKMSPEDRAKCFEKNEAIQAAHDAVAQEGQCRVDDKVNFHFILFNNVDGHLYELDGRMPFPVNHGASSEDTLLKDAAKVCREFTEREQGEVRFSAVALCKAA
Chain of USP16 (Q9Y5T5 whole entry, looked up): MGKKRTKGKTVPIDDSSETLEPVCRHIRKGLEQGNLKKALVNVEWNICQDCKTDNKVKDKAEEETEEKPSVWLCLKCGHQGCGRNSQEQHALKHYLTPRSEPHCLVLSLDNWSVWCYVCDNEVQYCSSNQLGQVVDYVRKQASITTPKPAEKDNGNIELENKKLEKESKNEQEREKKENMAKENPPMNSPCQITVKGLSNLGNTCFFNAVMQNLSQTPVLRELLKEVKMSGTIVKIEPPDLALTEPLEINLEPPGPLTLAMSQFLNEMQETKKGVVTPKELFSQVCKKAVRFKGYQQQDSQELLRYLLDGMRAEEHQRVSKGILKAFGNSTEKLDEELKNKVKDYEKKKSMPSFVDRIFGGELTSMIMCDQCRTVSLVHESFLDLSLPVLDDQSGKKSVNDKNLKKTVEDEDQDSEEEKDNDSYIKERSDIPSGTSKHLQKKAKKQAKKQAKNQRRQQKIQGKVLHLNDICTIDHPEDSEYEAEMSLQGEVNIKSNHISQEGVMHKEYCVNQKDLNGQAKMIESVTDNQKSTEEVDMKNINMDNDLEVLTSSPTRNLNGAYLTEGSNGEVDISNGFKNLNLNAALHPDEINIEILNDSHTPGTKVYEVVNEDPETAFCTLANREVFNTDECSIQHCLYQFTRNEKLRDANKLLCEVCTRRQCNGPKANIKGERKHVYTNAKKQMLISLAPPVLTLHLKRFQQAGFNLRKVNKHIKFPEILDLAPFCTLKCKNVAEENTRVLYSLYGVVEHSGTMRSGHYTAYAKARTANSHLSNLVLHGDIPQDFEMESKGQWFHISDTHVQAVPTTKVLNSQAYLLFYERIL

COc1ccc(Cl)cc1NC(=O)CCl
active: OTUD7B -1.29 | UCHL1 -1.01
inactive: OTUD6B -0.594 | PRPF8 -0.0117 | PSMD7 -0.241 | UCHL3 -0.0348 | UCHL5 -0.501 | USP10 -0.263 | USP15 -0.674 | USP16 -0.286
